Source: PubChem BioAssay (The Scripps Research Institute Molecular Screening Center)
Shown are actives, neighbours in structure and some others; about 3.4% of the full set was active somewhere.
FBW7 activator – activators of human E3 ligase FBW7; AlphaScreen FBW7–phospho-cyclin E peptide binding, activator screen; 0.13% of 650,000 active; Q969H0; AID 1259310; normalized activity (activation), % at 26.1 µM; in the data active = normalized activity above about 1.9%;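 note: purified mutant Fbw7 with reduced substrate affinity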
Target sequence (Q969H0 whole entry, looked up): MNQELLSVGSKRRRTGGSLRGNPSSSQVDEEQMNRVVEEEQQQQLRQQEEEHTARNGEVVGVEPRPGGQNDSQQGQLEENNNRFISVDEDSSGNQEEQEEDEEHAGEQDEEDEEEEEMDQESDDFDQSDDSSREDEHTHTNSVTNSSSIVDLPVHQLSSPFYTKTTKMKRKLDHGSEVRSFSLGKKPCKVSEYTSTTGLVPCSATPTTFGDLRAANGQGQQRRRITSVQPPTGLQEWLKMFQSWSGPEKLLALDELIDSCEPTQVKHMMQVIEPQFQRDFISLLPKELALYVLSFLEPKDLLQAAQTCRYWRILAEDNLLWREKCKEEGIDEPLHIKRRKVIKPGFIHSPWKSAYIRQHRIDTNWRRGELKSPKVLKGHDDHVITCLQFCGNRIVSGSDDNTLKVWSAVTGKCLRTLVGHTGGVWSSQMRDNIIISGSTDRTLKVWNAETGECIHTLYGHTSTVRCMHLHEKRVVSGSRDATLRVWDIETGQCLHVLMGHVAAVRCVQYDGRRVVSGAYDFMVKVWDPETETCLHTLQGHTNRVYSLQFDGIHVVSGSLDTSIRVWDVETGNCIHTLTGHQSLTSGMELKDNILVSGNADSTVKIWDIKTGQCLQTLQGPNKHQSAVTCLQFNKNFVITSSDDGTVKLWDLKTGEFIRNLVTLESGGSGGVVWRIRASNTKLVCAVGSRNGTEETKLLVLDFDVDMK
GPR151 activ – activators of human GPR151 | AID 1508602 | 1% of 650,000 active | PathHunter beta-arrestin GPR151 cells, luminescence | Q8TDV0 | activation, % at 11.2 µM; in the data active = activation above about 4.9%
TEAD-YAP inh – TEAD-YAP interaction inhibition. 1.4% of 640,000 active. HEK-TIYL cells, TEAD-Gal4/YAP UAS-luciferase luminescence. inhibition, % at 9.12 µM; in the data active = inhibition above about 32%
MITF inh – inhibitors of human MITF | inhibition, % at 2.6 µM | O75030 | 0.91% of 650,000 active | AlphaScreen MITF homodimerization, bead proximity signal; in the data active = inhibition above about 50%
GPR151 conf act – human GPR151 activation, confirmation screen; GPR151 PathHunter beta-arrestin cells, luminescence, 90 min; % of EA-reagent control over plate median; shares compounds with GPR151 activ; AID 1508609; activation, % at 11.2 µM; 6,700 tested, under 10 active;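 active = mean percent activation across replicates above the confirmation screen cutoff of 4.91%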
GPR119 counter – activates human GPR119 in a GPR151 counter-screen. activation, % at 11.2 µM. shares compounds with GPR151 activ. AID 1508611. 0.3% of 6,700 active. GPR119 PathHunter beta-arrestin cells, luminescence, 90 min; 0 = compound-well median, 100 = enzyme-acceptor control;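 active = mean percent activation in the counterscreen above 29.09%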;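 note: counterscreen on off-target GPR119 to flag nonselective hits from the GPR151 activator screen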
Numbers stand for hits; i = inactive; nt = no result shown; ! = not active in a repeat.

SMILES	FBW7 activator	GPR151 activ	TEAD-YAP inh	MITF inh	GPR151 conf act	GPR119 counter
CC1CC(C)CN(C(=O)CSC2=Nc3ccccc3C3=NC(C(C)C)C(=O)N23)C1 (stereo unspecified)	i	i	i	i	nt	nt
CCOC(=O)N1CCC(N(CCOC)C(=S)Nc2cccc(OC)c2)CC1	i	8.6	i	i	i	i
COc1ccc(C(=O)N2CCNC(=O)C2CC(=O)Nc2ccc(C)c(C)c2)cc1 (stereo unspecified)	i	5.6	i	i	i	i
c1nc2sc3c(c2c2nnc(C4CCCCC4)n12)CCCC3	i	i	i	i	nt	nt
O=[N+]([O-])c1ccc(Nc2ccccc2Cl)c([N+](=O)[O-])c1	i	i	i	i	nt	nt
O=C(Nc1ccc2c(c1)CN(C(=O)Cn1c(=O)oc3ccccc31)CC2)C1CCCO1 (stereo unspecified)	i	6.8	i	i	i	i
COc1ccc2c(c1)CC(C(=O)Nc1ccc(-c3cn[nH]c3)cc1OCCC(C)C)CO2 (stereo unspecified)	i	i	i	i	nt	nt
Cc1cccn2c(CN(C)CCC3CCOCC3)c(C(=O)N(C)CCc3ccccc3)nc12	i	6.2	i	i	i	i
N#Cc1cccc(C(=O)NC2CCCC2)c1	i	5.2	i	i	i	i
CCCCc1nnc(NC(=O)c2ccccc2I)s1	i	i	i	i	nt	nt
COc1ccccc1N1CCN(C2CCCN(C(=O)C3(C(N)=O)CC3)C2)CC1 (stereo unspecified)	i	5.6	i	i	i	i
CCOC(=O)c1cnc2ccc(OC)cc2c1NCCc1nc2ccccc2n1-c1c(C(=O)OCC)cnc2ccc(OC)cc12	i	i	i	i	nt	nt
O=C(COc1ccccc1C(=O)Nc1ccccc1)Nc1ccc2c(c1)OCO2	i	7.9	i	i	i	i
O=C(O)c1ccc(/C=N\NC(=O)c2ccc(Br)cc2)cc1	i	i	i	i	nt	nt
CSc1ccc(S(=O)(=O)NCc2ccccn2)cc1	i	i	i	i	nt	nt
O=C1CCCC2=C1C(c1cccc(O)c1)Nc1ccc(C(=O)c3ccccc3)cc1N2 (stereo unspecified)	i	i	i	i	nt	nt
Cc1nc2c(C(=O)NC3CC3)cnn2c(C)c1Cc1cccc(Cl)c1	i	i	i	i	nt	nt
NC(=O)C(=O)NCc1ccc(Cl)cc1	i	5.9	i	i	i	i
COc1cc(Nc2nc(Nc3ccccc3)nc3c2ncn3-c2ccsc2)cc(OC)c1OC	i	i	i	i	nt	nt
COc1ccccc1N1CCN(C(=O)CSc2nc3ccccc3[nH]2)CC1	i	6.0	i	i	i	i
Nc1nc(N2CCOCC2)nc(N2CCOCC2)c1[N+](=O)[O-]	i	6.5	i	i	i	i
COc1cc(NC(=O)CCCOc2ccc(C(C)(C)C)cc2)c(OC)cc1Cl	i	i	i	i	nt	nt
O=C1c2ccccc2CN1c1ccccc1	i	i	i	i	nt	nt
C/C(CCc1ccccc1)=N/Nc1ccc([N+](=O)[O-])cc1	i	8.0	i	i	i	i
COc1ccc(C(=O)Oc2c(Cl)cc(/C=C3\SC(N)=NC3=O)cc2OC)cc1	i	8.2	i	i	i	i
SMILES	FBW7 activator	GPR151 activ	TEAD-YAP inh	MITF inh	GPR151 conf act	GPR119 counter
COc1cc(CN2CCN(C/C=C/c3ccccc3)CC2)c([N+](=O)[O-])cc1OC	i	i	i	i	nt	nt
Cc1cc(/C=N/NC(=O)c2cccc(F)c2)c(C)n1-c1cccc([N+](=O)[O-])c1	i	i	i	i	nt	nt
CCc1ccc([C@@H]2C[C@H]3CN(C4CCN(C)CC4)C(=O)[C@]34CCCN24)cc1	i	i	i	i	nt	nt
CCCCCCn1c(N/N=C/c2ccc([N+](=O)[O-])cc2)nc2c1c(=O)[nH]c(=O)n2C	i	5.9	i	i	i	i
Cc1ccc(Cl)cc1NC(=O)c1c(-c2c(Cl)cccc2Cl)noc1C	i	6.0	i	i	i	i
O=C(Nn1c(-c2ccc(F)cc2)nc2ccccc2c1=O)c1cncc(Br)c1	i	5.5	i	i	i	i
O=C(NCc1ccccc1)C1(c2ccccc2)CCN(S(=O)(=O)c2ccccc2)CC1	i	5.6	i	i	i	i
O=C(CCCCn1c(=O)c2ccccc2n(Cc2ccc(F)cc2Cl)c1=O)NCc1cccs1	i	i	i	i	nt	nt
COC(=O)c1c(C)oc2ccc(NS(=O)(=O)c3ccc(Cl)cc3)cc12	i	i	i	i	nt	nt
CN(CCO)c1ccc(/C=N/NC(=O)c2cc3c(s2)CCCC3)cc1	i	6.2	i	i	i	i
Cc1ccc(CC(=O)O/N=C(\N)Cc2cccc3ccccc23)cc1	i	5.5	i	i	i	i
Cc1ccc(-n2cc(CN3CCN4C(=O)[C@@H]([C@H](C)O)NC(=O)[C@H]4C3)cn2)cc1	i	i	i	i	nt	nt
O=C(CSc1ccc(-c2cccnc2)nn1)NCc1ccccc1Cl	i	i	i	i	nt	nt
CCCOC(=O)c1ccc(Br)c([N+](=O)[O-])c1	i	i	i	i	nt	nt
CCOC(=O)c1c(NC(=O)COc2ccc(C)cc2)sc2c1CCCC2	i	5.1	i	i	i	i
COc1ccc(NC(=S)N2CCC(N(C)C(C)C)CC2)cc1	i	5.9	i	i	i	i
O=c1c2ccccc2nc(-c2ccccc2Cl)n1Cc1ccccc1Cl	i	i	i	i	nt	nt
O=S1(=O)CCN2C(Cc3ccc(SC(F)F)cc3)=CSC2=N1	i	i	i	i	nt	nt
CC(=O)c1sc(-c2c(N)n(C)c(=O)n(C)c2=O)nc1-c1cccs1	i	i	i	i	nt	nt
COC(=O)c1ccccc1NC(=O)CSc1n[nH]c(-c2ccccc2)n1	i	5.0	i	i	i	i
CCN(CC)C(=O)Cn1c(=O)n(-c2ccccc2)c(=O)c2oc3ccccc3c21	i	i	i	i	nt	nt
CCNc1nc(Nc2ccccc2)c2cnn(C)c2n1	i	i	i	i	nt	nt
CC(C)n1cc(-c2cc(C(=O)NCCN3CCOCC3)ccc2[N+](=O)[O-])cn1	i	i	i	i	nt	nt
Cc1sc(NC(=O)c2cccnc2)nc1-c1ccc2c(c1)CCN2C(=O)CC(C)(C)C	i	i	i	i	nt	nt
c1nc(Nc2ccc(N3CCOCC3)cc2)c2[nH]c(NCCN3CCOCC3)nc2n1	i	i	i	i	nt	nt
CC(=O)Nc1sc2c(c1C#N)CCN(C(C)=O)C2	i	i	i	i	nt	nt
O=C(Nc1ccc2nsnc2c1)N1CCCCCC1	i	6.1	i	i	i	i
CC(C)N(CCNC(=O)c1cnc(Oc2ccccc2)s1)C(C)C	i	i	i	i	nt	nt
